# Experimental data taken from PubChem BioAssay AID1210 (NMMLSC, 2008).
# The source made the active and inactive calls.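 The calls were made as follows: active = blocks over 70% of labeled estradiol binding at 10 µM, or over a set limit at 100 nM; inactive = the rest.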
# Target: Estrogen receptor beta (Homo sapiens) (UniProt Q92731)
# Assay: ERbeta ligand binders by competition, primary screen, cell-based, Cos7 ERbeta-GFP, flow cytometry (AID 1210);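 also: 0% = DMSO vehicle wells and 100% = complete loss of labeled estradiol signal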
# Conditions: fluorescent estrogen binding, stronger effect = higher value
# [1] = ligand binding inhibition, at 0.1 µM
# Sequence of Estrogen receptor beta (Homo sapiens) (Q92731 whole entry, looked up): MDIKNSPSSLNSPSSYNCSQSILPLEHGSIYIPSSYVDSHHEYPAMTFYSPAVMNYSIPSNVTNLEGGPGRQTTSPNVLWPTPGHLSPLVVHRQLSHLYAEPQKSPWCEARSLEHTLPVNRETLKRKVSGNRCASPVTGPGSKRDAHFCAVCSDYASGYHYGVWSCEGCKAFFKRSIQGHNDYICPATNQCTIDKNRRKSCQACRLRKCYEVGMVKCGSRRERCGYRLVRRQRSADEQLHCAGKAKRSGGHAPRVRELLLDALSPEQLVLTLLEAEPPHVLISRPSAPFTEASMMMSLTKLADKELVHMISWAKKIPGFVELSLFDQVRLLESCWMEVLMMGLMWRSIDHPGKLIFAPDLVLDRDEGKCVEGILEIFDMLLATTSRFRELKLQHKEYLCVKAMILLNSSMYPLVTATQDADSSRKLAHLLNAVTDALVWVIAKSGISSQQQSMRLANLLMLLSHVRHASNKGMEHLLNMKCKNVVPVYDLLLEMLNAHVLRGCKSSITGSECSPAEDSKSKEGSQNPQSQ
Structure (SMILES),inhibition (at 10 µM),inhibition [1] [%]
O=C(O)c1cc(-c2ccc(O)cc2)nc2ccccc12,57% (inactive),8
COc1ccc2[nH]c3nc(SCc4nnc(-c5ccc(C)cc5)o4)nnc3c2c1,49% (inactive),18
Cc1ccc2[nH]c(=O)c(-c3nc4ccccn4c3NCc3ccco3)cc2c1,56% (inactive),44
NS(=O)(=O)c1ccc2c(c1)C1C=CCC1C(C1CC=CCC1)N2 (stereo not drawn),14% (inactive),2
CCOc1cccc2cc(-c3nnc(NCc4ccco4)s3)c(=O)oc12,26% (inactive),28
Oc1ccc(-c2nnc(-c3ccccc3)c(-c3ccccc3)n2)cc1,38% (inactive),25
CC(=O)c1ccc2c(c1)C1C=CCC1C(c1ccc(S(=O)(=O)N3CCOCC3)cc1)N2 (stereo not drawn),78% (active),17
NC(=O)c1cccc2c1C(=O)N(C1CCCCC1)C2,3% (inactive),4
O=C1C2CC=C(Cl)CC2C(=O)N1CCCCCCN1C(=O)C2CC=C(Cl)CC2C1=O (stereo not drawn),28% (inactive),36
O=C(CSc1nnc(Nc2ccccc2F)s1)NCc1ccco1,4% (inactive),48
Cc1ccc(NC(=O)CSc2nnnn2-c2ccc3c(c2)OCO3)cc1C,32% (inactive),34
COc1ccc2[nH]c3c(c2c1)CCn1c-3nc2ccccc2c1=O,16% (inactive),36
O=C(OCC(=O)N1CCN(C(=O)c2ccco2)CC1)c1cc(-c2ccco2)nc2ccccc12,25% (inactive),33
O=[N+]([O-])c1cc(/C=N/N2CCN(C3c4ccccc4-c4ccccc43)CC2)ccc1Cl,21% (inactive),2
